{
  "source": "the supplement of paper PMC12067093",
  "about": "“Discovery and optimisation of a covalent ligand for TRIM25 and its application to targeted protein ubiquitination” (Chemical Science, 2025)",
  "note": "About 21,000 targets were measured; listed, in parts, are those with the largest changes and a random draw of the rest.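 Note: competitive profiling in live THP-1 cells: cysteine peptides tagged with an iodoacetamide desthiobiotin (IA-DTB) probe, intensity after compound treatment relative to DMSO-treated cells.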",
  "data": [
    {"compound": "Cc1cc(ccc1-c1ccccc1)C(=O)N1CCCN(CC1)C(=O)CCl [compound 10]", "experiment": "probe-labelled cysteine peptide fold change vs DMSO (competition) (log2 fold change); higher = less target engagement (more negative = stronger competition)", "conditions": "50 µM; THP-1; incubation time: 4 h", "values": [
      {"target": "DNAJA3_Q96EY1_236_EFTVNIMDTCER (UniProt Q96EY1)", "sequence (Q96EY1 whole entry, looked up)": "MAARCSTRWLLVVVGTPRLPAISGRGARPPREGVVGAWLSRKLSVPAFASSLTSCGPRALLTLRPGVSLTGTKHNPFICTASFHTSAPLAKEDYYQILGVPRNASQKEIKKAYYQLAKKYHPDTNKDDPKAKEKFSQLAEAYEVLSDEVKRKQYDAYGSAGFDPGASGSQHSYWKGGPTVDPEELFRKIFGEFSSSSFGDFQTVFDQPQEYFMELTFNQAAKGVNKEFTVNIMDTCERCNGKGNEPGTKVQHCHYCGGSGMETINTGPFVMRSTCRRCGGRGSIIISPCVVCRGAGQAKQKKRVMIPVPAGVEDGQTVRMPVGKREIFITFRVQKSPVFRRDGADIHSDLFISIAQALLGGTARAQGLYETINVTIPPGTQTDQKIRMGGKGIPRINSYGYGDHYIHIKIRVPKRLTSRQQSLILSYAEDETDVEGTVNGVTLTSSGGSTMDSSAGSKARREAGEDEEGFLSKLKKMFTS", "probe-labelled cysteine peptide fold change": -0.195},
      {"target": "CTDP1_Q9Y5B0_277_ILSRDECIDPFSK (UniProt Q9Y5B0)", "probe-labelled cysteine peptide fold change": -0.31},
      {"target": "CSMD2_Q7Z408-3_2_CDAHLR (UniProt Q7Z408)", "sequence (Q7Z408 whole entry)": "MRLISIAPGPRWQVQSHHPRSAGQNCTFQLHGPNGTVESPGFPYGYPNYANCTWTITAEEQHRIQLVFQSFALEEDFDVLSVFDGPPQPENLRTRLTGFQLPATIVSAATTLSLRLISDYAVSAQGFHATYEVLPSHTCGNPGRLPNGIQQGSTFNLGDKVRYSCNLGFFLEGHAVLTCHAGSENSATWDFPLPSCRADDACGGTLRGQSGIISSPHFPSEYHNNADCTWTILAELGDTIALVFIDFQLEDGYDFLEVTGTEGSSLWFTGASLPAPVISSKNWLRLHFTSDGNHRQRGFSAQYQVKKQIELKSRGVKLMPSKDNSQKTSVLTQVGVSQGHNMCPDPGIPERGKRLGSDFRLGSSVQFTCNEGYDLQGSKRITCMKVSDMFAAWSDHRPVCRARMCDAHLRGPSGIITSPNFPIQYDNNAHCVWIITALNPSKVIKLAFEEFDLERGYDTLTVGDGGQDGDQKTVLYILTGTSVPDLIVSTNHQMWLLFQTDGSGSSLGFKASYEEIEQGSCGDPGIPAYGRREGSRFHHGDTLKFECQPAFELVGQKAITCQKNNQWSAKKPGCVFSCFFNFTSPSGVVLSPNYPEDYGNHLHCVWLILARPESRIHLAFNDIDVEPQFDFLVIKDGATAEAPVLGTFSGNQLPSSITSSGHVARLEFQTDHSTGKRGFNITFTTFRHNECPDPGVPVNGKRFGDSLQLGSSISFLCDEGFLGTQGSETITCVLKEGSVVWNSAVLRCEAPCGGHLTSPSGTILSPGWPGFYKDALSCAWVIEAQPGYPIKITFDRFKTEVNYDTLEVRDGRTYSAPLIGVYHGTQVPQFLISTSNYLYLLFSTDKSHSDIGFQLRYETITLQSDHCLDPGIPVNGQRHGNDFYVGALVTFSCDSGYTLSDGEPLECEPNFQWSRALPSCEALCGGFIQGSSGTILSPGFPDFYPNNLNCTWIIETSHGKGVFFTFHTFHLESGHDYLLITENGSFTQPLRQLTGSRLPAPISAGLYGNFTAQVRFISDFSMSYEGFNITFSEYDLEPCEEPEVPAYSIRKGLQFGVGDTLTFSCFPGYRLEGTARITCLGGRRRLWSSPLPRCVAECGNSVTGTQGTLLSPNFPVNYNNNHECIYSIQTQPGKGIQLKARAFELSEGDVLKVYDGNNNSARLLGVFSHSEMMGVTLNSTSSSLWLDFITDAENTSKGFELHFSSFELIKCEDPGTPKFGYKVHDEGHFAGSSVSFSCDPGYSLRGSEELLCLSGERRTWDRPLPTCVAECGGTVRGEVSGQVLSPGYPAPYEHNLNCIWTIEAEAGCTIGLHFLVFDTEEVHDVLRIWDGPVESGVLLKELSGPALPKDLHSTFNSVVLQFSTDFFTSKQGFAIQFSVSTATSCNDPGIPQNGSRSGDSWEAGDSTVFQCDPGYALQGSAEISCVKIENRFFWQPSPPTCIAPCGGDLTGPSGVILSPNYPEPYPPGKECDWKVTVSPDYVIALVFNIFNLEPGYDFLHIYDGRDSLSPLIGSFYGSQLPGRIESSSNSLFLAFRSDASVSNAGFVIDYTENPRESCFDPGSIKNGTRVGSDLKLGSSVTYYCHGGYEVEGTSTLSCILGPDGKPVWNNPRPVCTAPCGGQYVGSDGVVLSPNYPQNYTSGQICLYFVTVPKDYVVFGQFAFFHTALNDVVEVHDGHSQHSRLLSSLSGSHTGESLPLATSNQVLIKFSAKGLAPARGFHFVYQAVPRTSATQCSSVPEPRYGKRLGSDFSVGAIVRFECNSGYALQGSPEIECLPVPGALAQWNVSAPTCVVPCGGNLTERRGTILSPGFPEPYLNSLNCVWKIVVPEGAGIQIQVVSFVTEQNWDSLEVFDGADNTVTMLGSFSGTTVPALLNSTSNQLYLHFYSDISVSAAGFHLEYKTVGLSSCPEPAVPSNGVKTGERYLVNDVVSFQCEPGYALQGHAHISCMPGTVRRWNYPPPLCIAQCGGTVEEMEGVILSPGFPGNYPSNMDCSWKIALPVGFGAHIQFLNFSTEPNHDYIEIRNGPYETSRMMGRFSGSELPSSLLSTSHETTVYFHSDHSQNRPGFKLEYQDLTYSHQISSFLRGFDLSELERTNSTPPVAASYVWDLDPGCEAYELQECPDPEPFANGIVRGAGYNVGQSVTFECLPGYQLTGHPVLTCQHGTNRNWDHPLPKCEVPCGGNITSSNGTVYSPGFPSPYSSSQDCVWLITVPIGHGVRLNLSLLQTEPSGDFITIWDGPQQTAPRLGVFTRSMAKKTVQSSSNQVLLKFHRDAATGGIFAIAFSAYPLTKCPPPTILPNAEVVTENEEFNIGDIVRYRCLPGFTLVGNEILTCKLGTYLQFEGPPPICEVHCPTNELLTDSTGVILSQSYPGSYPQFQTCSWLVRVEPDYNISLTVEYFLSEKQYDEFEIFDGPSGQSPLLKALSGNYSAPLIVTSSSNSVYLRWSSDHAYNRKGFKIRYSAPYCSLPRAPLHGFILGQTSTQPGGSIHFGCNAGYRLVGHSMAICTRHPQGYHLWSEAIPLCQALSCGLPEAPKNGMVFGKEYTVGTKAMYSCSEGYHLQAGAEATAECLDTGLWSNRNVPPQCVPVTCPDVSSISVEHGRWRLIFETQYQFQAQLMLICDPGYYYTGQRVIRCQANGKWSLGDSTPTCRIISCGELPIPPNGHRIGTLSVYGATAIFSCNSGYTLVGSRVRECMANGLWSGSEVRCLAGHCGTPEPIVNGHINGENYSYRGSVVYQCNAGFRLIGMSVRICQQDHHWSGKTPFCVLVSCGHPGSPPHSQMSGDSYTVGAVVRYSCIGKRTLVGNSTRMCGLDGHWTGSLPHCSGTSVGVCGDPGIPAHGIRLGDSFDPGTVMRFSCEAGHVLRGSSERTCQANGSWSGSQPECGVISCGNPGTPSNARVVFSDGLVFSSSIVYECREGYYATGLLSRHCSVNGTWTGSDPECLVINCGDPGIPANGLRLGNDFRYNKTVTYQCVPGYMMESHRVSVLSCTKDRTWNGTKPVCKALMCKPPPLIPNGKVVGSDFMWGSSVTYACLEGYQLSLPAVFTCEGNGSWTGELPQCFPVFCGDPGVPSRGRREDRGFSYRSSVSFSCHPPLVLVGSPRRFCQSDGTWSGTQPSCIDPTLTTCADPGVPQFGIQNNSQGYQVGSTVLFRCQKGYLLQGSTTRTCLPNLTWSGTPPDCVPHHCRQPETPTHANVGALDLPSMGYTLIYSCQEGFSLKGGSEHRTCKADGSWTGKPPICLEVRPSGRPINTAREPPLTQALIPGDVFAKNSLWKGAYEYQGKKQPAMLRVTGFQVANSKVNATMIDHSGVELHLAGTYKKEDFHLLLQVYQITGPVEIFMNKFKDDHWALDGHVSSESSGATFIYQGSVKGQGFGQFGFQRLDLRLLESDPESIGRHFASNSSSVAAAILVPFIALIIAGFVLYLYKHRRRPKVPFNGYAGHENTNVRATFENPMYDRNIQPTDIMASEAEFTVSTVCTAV", "probe-labelled cysteine peptide fold change": -2.14},
      {"target": "CSE1L_P55060_344_NLFEDQNTLTSICEK (UniProt P55060)", "probe-labelled cysteine peptide fold change": -0.107},
      {"target": "CRYZ_Q08257_45_VHACGVNPVETYIR (UniProt Q08257)", "probe-labelled cysteine peptide fold change": -0.01},
      {"target": "CTSZ_Q9UBR2_164_DQECDK (UniProt Q9UBR2)", "probe-labelled cysteine peptide fold change": -0.207},
      {"target": "CTSZ_Q9UBR2_179_ECHAIR (UniProt Q9UBR2)", "probe-labelled cysteine peptide fold change": 2.23},
      {"target": "DENND4A_Q7Z401_35_PLEEEIHFNDACHK (UniProt Q7Z401)", "probe-labelled cysteine peptide fold change": -0.131},
      {"target": "CNBP_P62633_150_CGETGHVAINCSK (UniProt P62633)", "sequence (P62633 whole entry, looked up)": "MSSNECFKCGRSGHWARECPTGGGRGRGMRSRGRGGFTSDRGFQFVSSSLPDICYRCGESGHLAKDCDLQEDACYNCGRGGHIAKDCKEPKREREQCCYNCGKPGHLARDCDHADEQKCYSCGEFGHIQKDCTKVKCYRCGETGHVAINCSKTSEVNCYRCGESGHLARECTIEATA", "probe-labelled cysteine peptide fold change": 0.0483},
      {"target": "CRIP1_P50238_52+56_PYCNHPCYAAMFGPK (UniProt P50238)", "sequence (P50238 whole entry, looked up)": "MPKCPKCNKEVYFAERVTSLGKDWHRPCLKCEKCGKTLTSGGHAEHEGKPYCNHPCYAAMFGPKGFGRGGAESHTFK", "probe-labelled cysteine peptide fold change": -0.424},
      {"target": "DDX24_Q9GZR7_599_SLVFANSISCIK (UniProt Q9GZR7)", "probe-labelled cysteine peptide fold change": 0.498},
      {"target": "CTR9_Q6PD62_196_TNPGCPAEVR (UniProt Q6PD62)", "probe-labelled cysteine peptide fold change": -0.0939},
      {"target": "DDX24_Q9GZR7_570_IHCETDEK (UniProt Q9GZR7)", "probe-labelled cysteine peptide fold change": 0.261},
      {"target": "CRYZL1_O95825_302_YLCILK (UniProt O95825)", "probe-labelled cysteine peptide fold change": -0.442},
      {"target": "DESI1_Q6ICB0_108_GEAYNLFEHNCNTFSNEVAQFLTGR (UniProt Q6ICB0)", "sequence (Q6ICB0 whole entry)": "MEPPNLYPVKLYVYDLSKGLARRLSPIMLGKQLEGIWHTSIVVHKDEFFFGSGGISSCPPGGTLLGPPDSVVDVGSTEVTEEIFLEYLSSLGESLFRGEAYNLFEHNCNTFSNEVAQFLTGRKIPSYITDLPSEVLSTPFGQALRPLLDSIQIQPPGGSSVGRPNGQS", "probe-labelled cysteine peptide fold change": -1.61},
      {"target": "DDX5_P17844_191_ELAQQVQQVAAEYCR (UniProt P17844)", "sequence (P17844 whole entry, looked up)": "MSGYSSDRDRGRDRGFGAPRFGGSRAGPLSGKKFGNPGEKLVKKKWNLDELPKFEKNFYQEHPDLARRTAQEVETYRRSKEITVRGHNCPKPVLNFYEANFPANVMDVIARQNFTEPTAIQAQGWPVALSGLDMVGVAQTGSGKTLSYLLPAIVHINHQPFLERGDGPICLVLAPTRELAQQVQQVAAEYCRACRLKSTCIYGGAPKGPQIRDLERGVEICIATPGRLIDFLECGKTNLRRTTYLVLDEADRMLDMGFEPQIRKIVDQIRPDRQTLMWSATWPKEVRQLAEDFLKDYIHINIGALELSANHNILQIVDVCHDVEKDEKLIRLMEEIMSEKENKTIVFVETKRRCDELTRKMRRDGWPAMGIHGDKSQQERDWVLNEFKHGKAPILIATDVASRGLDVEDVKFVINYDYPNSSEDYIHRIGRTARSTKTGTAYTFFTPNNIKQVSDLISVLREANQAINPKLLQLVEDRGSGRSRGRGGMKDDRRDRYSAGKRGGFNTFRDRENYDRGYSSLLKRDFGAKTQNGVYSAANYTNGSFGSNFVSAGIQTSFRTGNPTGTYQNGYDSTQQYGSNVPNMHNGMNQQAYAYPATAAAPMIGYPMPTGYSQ", "probe-labelled cysteine peptide fold change": -0.161},
      {"target": "DGKE_P52429_167_TVHDECMK (UniProt P52429)", "probe-labelled cysteine peptide fold change": -0.168}
    ]}
  ]
}
